Laboratory results as given in PubChem BioAssay (NCATS).
Results filed as inconclusive are left out. Unmarked numbers belong to inactive results. Calls follow the shape of the dose curve; as a rule, active = well fitted cell-killing curve with a large enough effect; inconclusive = small, poorly fitted or top-dose-only effect; inactive = flat fitted curve, though single readings scatter.

Test: qHTS of pediatric cancer cell lines to identify multiple opportunities for drug repurposing: Primary screen for control Hh wild type fibroblast cells (AID 1347106);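 also: a drop in luminescence marks cytotoxicity and a rise apparent proliferation; nearly all actives have a fitted effect of over 55% in size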
Conditions: Hh wild-type fibroblast viability, CellTiter-Glo luminescence, 48 h; series mostly up to 46 µM; activity change, negative = cytotoxic: at the top concentration
Method in brief: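 Cells (500-1,000/well) in growth media were settled 5 h at 37 degrees C, then given compounds for 48 h. Viability was read as CellTiter-Glo luminescence. Primary runs used MIPE at 11 points (0.78 nM-46 µM) and NPC at 8 points (0.59 nM-46 µM); follow-ups used 11 points.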
% is scaled to controls: 0 for no effect and ±100 for the full control effect.

Row | Structure (SMILES) | activity change, negative = cytotoxic
1 | CNC(=O)CN(CCN(CCN(CC(=O)[O-])CC(=O)NC)CC(=O)[O-])CC(=O)[O-].O.[Gd+3] | 7.3%
2 | OC(CCN1CCCCC1)(c1ccccc1)c1ccccc1 | 13.5%
3 | COc1cc2c(cc1OC)[C@@H]1CC(=O)[C@@H](CC(C)C)CN1CC2 | 7.95%
4 | CC1(C)O[C@@H]2C[C@H]3[C@@H]4CCC5=CC(=O)CC[C@]5(C)[C@@]4(F)[C@@H](O)C[C@]3(C)[C@]2(C(=O)CCl)O1 | -5.08%
5 | CCCC(=O)O[C@]1(C(=O)CO)CC[C@H]2[C@@H]3CCC4=CC(=O)CC[C@]4(C)[C@H]3[C@@H](O)C[C@@]21C | -5.38%
6 | C[C@]12CC[C@H]3[C@@H](CCC4=CC(=O)CC[C@@]43C)[C@@H]1CC[C@@H]2C(=O)CO | 8.27%
7 | C[C@@H]1C[C@H]2[C@@H]3CCC4=CC(=O)C=C[C@]4(C)[C@@]3(F)[C@@H](O)C[C@]2(C)[C@H]1C(=O)CO | -4.16%
8 | C[C@@H]1C[C@H]2[C@@H]3C[C@H](F)C4=CC(=O)C(Cl)=C[C@]4(C)[C@@]3(F)[C@@H](O)C[C@]2(C)[C@@]1(O)C(=O)CO | -4.99%
9 | CC(=O)[C@H]1CC[C@H]2[C@@H]3C[C@H](C)C4=CC(=O)CC[C@]4(C)[C@H]3[C@@H](O)C[C@]12C | 0.999%
10 | O=C(OCC(O)CO)c1ccccc1Nc1ccnc2cc(Cl)ccc12 (centres undefined) | 2.48%
11 | CC(=O)Oc1ccc(C(c2ccc(OC(C)=O)cc2)c2ccccn2)cc1 | -16.9%
12 | O=C(COc1ccc(Cl)cc1)N1CCN(Cc2ccc3c(c2)OCO3)CC1 | 10.2%
13 | CCOC(=O)n1ccn(C)c1=S | -4.1%
14 | COc1cc(C(=S)N2CCOCC2)cc(OC)c1OC | 7.4%
15 | CCCCC(=O)O[C@]1(C(=O)CO)CC[C@H]2[C@@H]3CCC4=CC(=O)CC[C@]4(C)[C@H]3[C@@H](O)C[C@@]21C | -3.72%
16 | CCN(CC)CCOC(=O)C(c1ccccc1)C1CCCCC1 (centres undefined) | -2.22%
17 | O=C(CCCN1CCC(O)(c2ccc(Br)cc2)CC1)c1ccc(F)cc1 | 4.17%
18 | NC(CS)C(=O)O (centres undefined) | 8.57%
19 | Cc1c(F)c(N2CCNC(C)C2)cc2c1c(=O)c(C(=O)O)cn2C1CC1 (centres undefined) | 8.2%
20 | CC(=O)OCC(=O)[C@@]1(O)CC[C@H]2[C@@H]3CCC4=CC(=O)C=C[C@]4(C)[C@H]3[C@@H](O)C[C@@]21C | -3.71%

Row | Structure (SMILES) | activity change, negative = cytotoxic
21 | COc1cc(/C=C/C(=O)O[C@H]2CC[C@]34C[C@]35CC[C@]3(C)[C@@H]([C@H](C)CCC=C(C)C)CC[C@@]3(C)[C@@H]5CC[C@H]4C2(C)C)ccc1O | 0.883%
22 | CCCCCCCCCCCCCCNCCO | 1.68%
23 | CC1(C)O[C@@H]2C[C@H]3[C@@H]4C[C@H](F)C5=CC(=O)CC[C@]5(C)[C@H]4[C@@H](O)C[C@]3(C)[C@]2(C(=O)CO)O1 | 6.4%
24 | CC(C)(CO)[C@@H](O)C(=O)NCCCO | 11%
25 | CCN(CC)C(=O)N1CCN(C)CC1 | 10.1%
26 | NC(CO)(CO)CO | 3.25%
27 | NCCCC[C@H](N[C@@H](CCc1ccccc1)C(=O)O)C(=O)N1CCC[C@H]1C(=O)O | -2.05%
28 | O=C(O)CNC(=O)c1ccccc1 | -6.89%
29 | Cc1nc2n(c(=O)c1CCN1CCC(c3noc4cc(F)ccc34)CC1)CCC[C@H]2O | -0.951% [at 16.1 µM]
30 | O=c1[nH]c(=O)n([C@H]2C[C@H](O)[C@@H](CO)O2)cc1C(F)(F)F | 6.2%
31 | CC(Cc1ccccc1)(NC(=O)CN)c1ccccc1 (centres undefined) | -4.98%
32 | OCc1ccccc1O | 6.85%
33 | CO/N=C1\CN(c2nc3c(cc2F)c(=O)c(C(=O)O)cn3C2CC2)CC1CN (centres undefined) | 5.54%
34 | C[C@]12CCC(=O)C=C1[C@@H]1C[C@@H]1[C@H]1[C@@H]3[C@@H]4C[C@@H]4[C@@]4(CCC(=O)O4)[C@@]3(C)CC[C@@H]12 | 6.47%
35 | c1ccc(CNCCNCc2ccccc2)cc1 | -0.0052%
36 | OC[C@H]1O[C@H](O[C@]2(CCl)O[C@H](CCl)[C@@H](O)[C@@H]2O)[C@H](O)[C@@H](O)[C@H]1Cl | 10.6%
37 | O=C1OC2(c3ccc(O)cc3Oc3cc(O)ccc32)c2ccccc21 | -1.74%
38 | C[C@]12CC[C@@H]3c4ccc(O)cc4CC[C@H]3[C@@H]1C[C@@H](O)[C@@H]2O | 8.11%
39 | NCCC(O)(P(=O)(O)O)P(=O)(O)O | 12.5%
